This passage reports growth results from PubChem BioAssay (NCI).

Several values for one entry are separate records, joined by “and”; a condition that tells them apart may be missing. Equal entries are not always repeated. This is part of a sample that, as a whole, favours compounds with a hit. Of some 83,000 tested, about 20% had one in any assay.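 Compound tested at a single concentration for 48 hours in 96-well plates; a percent growth value below 10 was scored as active.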 Activity calls are given as the source filed them.

The assay has as its system UACC-62 melanoma. Kind of assay: NCI-60 one-dose screen, 48 h (100 = growth as untreated, 0 = no growth, -100 = all killed). Conditions: 10 µM unless noted.
Regarding `COC(=O)/C=C\C(C#N)(C#N)N=Cc1ccsc1`, the growth was -87.5% [100 µM] (active) and -74.6% [100 µM] (active).

Turning to `CC1CC2(OC2C)C(=O)OC2CCN(C)C/C=C(/COC(=O)C1(C)O)C2=O` (centres undefined), the growth is 89.6% [100 µM] (inactive) and 94.3% [100 µM] (inactive). The same measure for `Clc1ccc(C2C3COc4ccccc4C3=NN2c2ccccc2)cc1` (centres undefined): 37.4% [100 µM] (inactive) and 0.301% [100 µM] (active); for `Cc1ccc(OCC2OC(n3cnc4c(Cl)nc(Cl)nc43)CC2Oc2ccc(C)cc2)cc1` (centres undefined): -90.8% [100 µM] (active) and -89.2% [100 µM] (active). For the compound `CNC(=S)/C(=N\Nc1nc[nH]c1C(N)=O)C(N)=S`, the growth was -8.08% [100 µM] (active) and 0.0251% [100 µM] (active). The same measure for `C=C(CCC(C(=O)O)C1CCC2(C)C3=C(CCC12C)C1(C)CCC(O)C(C)(C)C1CC3)C(C)C` (centres undefined): -50.9% [100 µM] (active) and -100% [100 µM] (active); for `COC(=O)C(Cc1nc2ccccc2[nH]c1=O)C(=O)C(=O)Nc1cc(C(F)(F)F)ccc1Cl` (centres undefined): -87.8% [100 µM] (active) and -39.4% [100 µM] (active). The same measure for `N#C/C=C1\C=CC(O)C(O)C1OC1OC(CO)C(O)C(O)C1O` (centres undefined): 95% [100 µM] (inactive) and 88.4% [100 µM] (inactive); for `COc1ccc2cc1Oc1ccc(cc1)C[C@@H]1c3cc(c(OC)cc3CCN1C)Oc1c(OC)c(OC)cc3c1[C@H](C2)N(C)CC3`: 20.3% [100 µM] (inactive) and -83.9% [100 µM] (active); for `Cc1coc2c1C(OC(=O)C(C)C)C1(C)C(C)CCC(O)C1C2=O` (centres undefined): 39% [100 µM] (inactive) and 18.7% [100 µM] (inactive).

Turning to `COC(=O)C1CCC(=O)N1CN(C(C)=O)c1cccc(O)c1` (centres undefined), the growth is 74.6% [100 µM] (inactive) and 102% [100 µM] (inactive). The same measure for `O=C1CC(c2ccccc2)NCCCCN2CC(CN1)C(C(O)c1ccccc1)C2=O` (centres undefined): 72.5% [100 µM] (inactive) and 81.1% [100 µM] (inactive); for `O=C(O)CCCC(=O)Nn1c(Cc2ccc(Cl)cc2)n[nH]c1=O`: 70.6% [100 µM] (inactive) and 92.1% [100 µM] (inactive); for `COC(=O)/C(=N\NC(=S)NN)C(C(=O)OC)C(=O)C(=O)Nc1cccc(C(F)(F)F)c1` (centres undefined): 98.2% [100 µM] (inactive) and 59.6% [100 µM] (inactive). The same measure for `O=C(Cc1nc2ccc(C(=O)c3ccccc3)cc2[nH]c1=O)C(=O)Nc1ccccc1[N+](=O)[O-]`: 30.2% [100 µM] (inactive) and -20.2% [100 µM] (active); for `Cc1cc(S(=O)(=O)O)c(NC(=O)c2oc3cc(O)ccc3c(=O)c2C)cc1Cl`: 85.1% [100 µM] (inactive) and 89.4% [100 µM] (inactive).

On to `COc1cc2c(c3c1c(=O)c1ccccc1n3C)C=C([N+](=O)[O-])C(C)(C)O2`, for which the growth is -21.5% [100 µM] (active) and -100% [100 µM] (active). The same measure for `O=C1c2ccccc2-c2c1c1ccccc1c(=O)n2-c1cccnc1`: 35.8% [100 µM] (inactive) and 0.376% [100 µM] (active); for `C=C1CC2(C)CCC(OC(=O)C3(C)OC3C)C(C)(OC(C)=O)C2CC1=C(C)C` (centres undefined): 75.8% [100 µM] (inactive) and 12.7% [100 µM] (inactive). As to `COc1ccc2cc(CN3CCC(C4CCNCC4)CC3)ccc2c1`, the growth is -93.1% [100 µM] (active) and -100% [100 µM] (active).

With `CC1=CC(=O)c2ccc(C)cc2C1=O`, the growth was -90.3% [100 µM] (active) and -100% [100 µM] (active). Regarding `COc1cc2oc3c(c(=O)c2c(O)c1/C=C/C(C)C)CCC(C)(C)Oc1cc(O)ccc1-3`, the growth was -23.1% [100 µM] (active) and -100% [100 µM] (active). As to `Cc1ccc(/C=N/Nc2nncc3ccccc23)s1`, the growth was 6.4% [100 µM] (active) and 1.47% [100 µM] (active). The same measure for `Clc1c(Cl)c(Cl)c2nn(C3CCCO3)nc2c1Cl` (centres undefined): -16.1% [100 µM] (active) and -100% [100 µM] (active); for `Cc1ccc(/C=C2/N=C(N/N=C\c3ccccc3)NC2=O)cc1`: 28.2% [100 µM] (inactive) and 56.4% [100 µM] (inactive); for `CCCCC1C(=O)N(c2ccc(S(=O)(=O)Nc3ccccn3)cc2)N(c2ccc(O)c(C(=O)O)c2)C1=O` (centres undefined): 105% [100 µM] (inactive) and 96.1% [100 µM] (inactive).

`CCCCCCCCCC(=O)CC(=O)c1c(O)cc(O)cc1O`: the growth was -97.6% [75 µM] (active) and -88.4% [75 µM] (active).

In the case of `Clc1ccc(C2NN=C3c4ccccc4OCC32)cc1` (centres undefined), the growth was 4.4% [100 µM] (active) and -69.2% [100 µM] (active). On to `CCCCCCCCOC(=O)C12Oc3ccc(-c4ccc5c(c4O)C(O)=C4C(=O)CC(C)C(O)C4(C(=O)OCCCCCCCC)O5)c(O)c3C(O)=C1C(=O)CC(C)C2O` (centres undefined), for which the growth was -66.7% [100 µM] (active) and -97.2% [100 µM] (active). In the case of `COc1ccc(N=C(C)C(C)=Nc2ccc(OC)cc2)cc1`, the growth is 9.18% [100 µM] (active) and 4.99% [100 µM] (active). With `CC(=O)C1=C(C)N2C(=NC3=C(CCc4ccccc43)C2c2cccc(Br)c2)S1` (centres undefined), the growth is 52.3% [100 µM] (inactive) and 8.59% [100 µM] (active). Consider `O=c1c2ccccc2nc(-c2ccccc2)n1/N=C/c1ccccc1[N+](=O)[O-]`, for which the growth is 54.7% [100 µM] (inactive) and 24.5% [100 µM] (inactive).

Regarding `COc1cc2c(cc1-c1coc3cc(O)ccc3c1=O)OCO2`, the growth was 58.8% [100 µM] (inactive) and 55% [100 µM] (inactive).

Turning to `Fc1ccc(Nc2nc(Cl)c3[nH]cnc3n2)cc1Cl`, the growth was 68% [100 µM] (inactive) and 34.7% [100 µM] (inactive). As to `O=C1c2ccccc2-c2c1c1ccccc1c(=O)n2CCO`, the growth is -21.8% [100 µM] (active) and -78.7% [100 µM] (active). Take `CC(=N\N=C\c1ccccn1)/C(C)=N/N=C/c1ccccn1`: the growth is 86% [100 µM] (inactive) and 54.1% [100 µM] (inactive).

Take `COc1ccc2nc(N/N=C/c3ccc(C)s3)cc(C)c2c1`: the growth is -97.7% [100 µM] (active) and -100% [100 µM] (active). The same measure for `CC1OC(Oc2c(-c3cc(O)c(O)c(O)c3)oc3cc(O)cc(O)c3c2=O)C(O)C(O)C1O` (centres undefined): 59.6% [100 µM] (inactive) and -60.3% [100 µM] (active); for `CCOc1cc2c(cc1O)C=C[C@@H]1[C@@H]2CC[C@]2(C)[C@@H](O)CC[C@@H]12`: -65.7% [100 µM] (active) and -100% [100 µM] (active).
